Experimental data taken from PubChem BioAssay AID1159580 (chemical genetic matrix, 2015).
“And” between values parts separate entries of the source, which are not always exact repeats. Equal entries are not always repeated. Out of some 5,500 compounds screened, about 2,000 (36%) were called active. Inconclusive results (about 18%) are left out. Some of the results follow. A number with no mark means an inactive call. No stated cut-off is given here; in the data, active means normalized growth mostly below about 0.91 (no sharp cut-off); inconclusive means no clear call, values can overlap the other calls; inactive means mostly above about 0.92.

Test: chemical genetic growth profiling, strain panel (AID 1159580);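 further: tested at 20 µM; growth read once vehicle control cultures reached saturation at 30 °C; 1 = growth at the plate median or of vehicle wells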
Conditions: growth OD

Compound: CN(C)CCC=C1c2ccccc2C=Cc2ccccc21
- normalized growth (S. cerevisiae deletion strains, locus YKL009W, strain mrt4, stronger effect = lower value): 0.959
- normalized growth (S. cerevisiae deletion strains, locus YKL068W, stronger effect = lower value): 0.982
- normalized growth (S. cerevisiae deletion strains, locus YKL085W, strain MDH1 (second series), stronger effect = lower value): 0.975
- normalized growth (S. cerevisiae deletion strains, locus YKL085W, strain MDH1, stronger effect = lower value): 0.975
- normalized growth (S. cerevisiae deletion strains, locus YKL160W, strain elf1, stronger effect = lower value): 0.958
- normalized growth (S. cerevisiae deletion strains, locus YKL190W, strain CNB1, stronger effect = lower value): 0.977
- normalized growth (S. cerevisiae deletion strains, locus YKR001C, strain vps1, stronger effect = lower value): 1.01
- normalized growth (S. cerevisiae deletion strains, locus YKR026C, strain gcn3, stronger effect = lower value): 0.998
- normalized growth (S. cerevisiae deletion strains, locus YKR091W, strain srl3, stronger effect = lower value): 0.971
- normalized growth (S. cerevisiae deletion strains, locus YLL001W, strain dnm1, stronger effect = lower value): 1.01
- normalized growth (S. cerevisiae deletion strains, locus YLL026W, stronger effect = lower value): 0.985
- normalized growth (S. cerevisiae deletion strains, locus YLL041C, strain sdh2, stronger effect = lower value): 0.984
- normalized growth (S. cerevisiae deletion strains, locus YLR027C, strain aat2, stronger effect = lower value): 0.98
- normalized growth (S. cerevisiae deletion strains, locus YLR039C, strain RIC1, stronger effect = lower value): 1.35 [resistant] (active)
- normalized growth (S. cerevisiae deletion strains, locus YLR058C, strain SHM2, stronger effect = lower value): 0.99
- normalized growth (S. cerevisiae deletion strains, locus YLR102C, strain apc9, stronger effect = lower value): 0.985
- normalized growth (S. cerevisiae deletion strains, locus YLR113W, strain HOG1, stronger effect = lower value): 1.04
- normalized growth (S. cerevisiae deletion strains, locus YLR221C, strain rsa3, stronger effect = lower value): 1
- normalized growth (S. cerevisiae deletion strains, locus YLR258W, strain gsy2, stronger effect = lower value): 0.989
- normalized growth (S. cerevisiae deletion strains, locus YLR262C, strain YPT6 (second series), stronger effect = lower value): 1.02
- normalized growth (S. cerevisiae deletion strains, locus YLR262C, strain YPT6, stronger effect = lower value): 1.53 [resistant] (active)
- normalized growth (S. cerevisiae deletion strains, locus YLR268W, strain sec22, stronger effect = lower value): 0.99
- normalized growth (S. cerevisiae deletion strains, locus YLR320W, strain mms22, stronger effect = lower value): 1.01
- normalized growth (S. cerevisiae deletion strains, locus YLR330W, strain CHS5, stronger effect = lower value): 0.987
- normalized growth (S. cerevisiae deletion strains, locus YLR342W, strain FKS1 (second series), stronger effect = lower value): 0.903
- normalized growth (S. cerevisiae deletion strains, locus YLR342W, strain FKS1, stronger effect = lower value): 0.979
- normalized growth (S. cerevisiae deletion strains, locus YLR357W, strain rsc2, stronger effect = lower value): 1.01
- normalized growth (S. cerevisiae deletion strains, locus YLR370C, strain arc18, stronger effect = lower value): 0.988
- normalized growth (S. cerevisiae deletion strains, locus YLR371W, strain rom2, stronger effect = lower value): 0.992
- normalized growth (S. cerevisiae deletion strains, locus YLR384C, strain iki3, stronger effect = lower value): 0.991
- normalized growth (S. cerevisiae deletion strains, locus YLR418C, strain cdc73, stronger effect = lower value): 0.811 (active)
- normalized growth (S. cerevisiae deletion strains, locus YML016C, strain PPZ1, stronger effect = lower value): 0.996
- normalized growth (S. cerevisiae deletion strains, locus YML032C, strain rad52, stronger effect = lower value): 1.01
- normalized growth (S. cerevisiae deletion strains, locus YML120C, strain ndi1, stronger effect = lower value): 1
- normalized growth (S. cerevisiae deletion strains, locus YML124C, strain tub3, stronger effect = lower value): 0.997
- normalized growth (S. cerevisiae deletion strains, locus YMR058W, strain fet3, stronger effect = lower value): 0.968
- normalized growth (S. cerevisiae deletion strains, locus YMR078C, strain ctf18, stronger effect = lower value): 0.984
- normalized growth (S. cerevisiae deletion strains, locus YMR125W, strain sto1, stronger effect = lower value): 0.95
- normalized growth (S. cerevisiae deletion strains, locus YMR129W, stronger effect = lower value): 0.99
- normalized growth (S. cerevisiae deletion strains, locus YMR205C, strain PFK2, stronger effect = lower value): 1
- normalized growth (S. cerevisiae deletion strains, locus YMR223W, strain ubp8, stronger effect = lower value): 0.951
- normalized growth (S. cerevisiae deletion strains, locus YMR231W, strain pep5, stronger effect = lower value): 0.989
- normalized growth (S. cerevisiae deletion strains, locus YMR263W, strain SAP30, stronger effect = lower value): 1
- normalized growth (S. cerevisiae deletion strains, locus YMR307W, strain GAS1, stronger effect = lower value): 1.01 and 0.999
- normalized growth (S. cerevisiae deletion strains, locus YNL067W, strain RPL9B, stronger effect = lower value): 0.994
- normalized growth (S. cerevisiae deletion strains, locus YNL071W, strain lat1, stronger effect = lower value): 0.99
- normalized growth (S. cerevisiae deletion strains, locus YNL153C, strain GIM3, stronger effect = lower value): 1.04 and 1
- normalized growth (S. cerevisiae deletion strains, locus YNL175C, strain NOP13, stronger effect = lower value): 1.06
- normalized growth (S. cerevisiae deletion strains, locus YNL183C, strain NPR1, stronger effect = lower value): 0.955
- normalized growth (S. cerevisiae deletion strains, locus YNL197C, strain WHI3, stronger effect = lower value): 1.02
- normalized growth (S. cerevisiae deletion strains, locus YNL209W, strain ssb2, stronger effect = lower value): 0.925 (active)
- normalized growth (S. cerevisiae deletion strains, locus YNL224C, strain SQS1, stronger effect = lower value): 1.01
- normalized growth (S. cerevisiae deletion strains, locus YNL233W, strain BNI4, stronger effect = lower value): 1.02
- normalized growth (S. cerevisiae deletion strains, locus YNL248C, strain rpa49, stronger effect = lower value): 0.959
- normalized growth (S. cerevisiae deletion strains, locus YNL250W, strain rad50, stronger effect = lower value): 0.985
- normalized growth (S. cerevisiae deletion strains, locus YNL271C, strain bni1, stronger effect = lower value): 0.986
- normalized growth (S. cerevisiae deletion strains, locus YNL298W, strain CLA4, stronger effect = lower value): 0.988
- normalized growth (S. cerevisiae deletion strains, locus YNL307C, strain MCK1, stronger effect = lower value): 0.994
- normalized growth (S. cerevisiae deletion strains, locus YNL322C, strain KRE1 (second series), stronger effect = lower value): 0.992
- normalized growth (S. cerevisiae deletion strains, locus YNL322C, strain KRE1, stronger effect = lower value): 0.977
- normalized growth (S. cerevisiae deletion strains, locus YNR049C, strain mso1, stronger effect = lower value): 0.978
- normalized growth (S. cerevisiae deletion strains, locus YNR052C, strain pop2, stronger effect = lower value): 0.948
- normalized growth (S. cerevisiae deletion strains, locus YOL006C, strain TOP1, stronger effect = lower value): 0.852
- normalized growth (S. cerevisiae deletion strains, locus YOL012C, strain htz1): 0.956
- normalized growth (S. cerevisiae deletion strains, locus YOL147C, strain pex11, stronger effect = lower value): 0.996
- normalized growth (S. cerevisiae deletion strains, locus YOR001W, strain rrp6, stronger effect = lower value): 0.965
- normalized growth (S. cerevisiae deletion strains, locus YOR061W, strain CKA2, stronger effect = lower value): 0.99
- normalized growth (S. cerevisiae deletion strains, locus YOR069W, strain VPS5, stronger effect = lower value): 0.983
- normalized growth (S. cerevisiae deletion strains, locus YOR070C, strain gyp1, stronger effect = lower value): 0.966
- normalized growth (S. cerevisiae deletion strains, locus YOR080W, strain dia2, stronger effect = lower value): 0.98
- normalized growth (S. cerevisiae deletion strains, locus YOR083W, strain WHI5 (second series), stronger effect = lower value): 1.08
- normalized growth (S. cerevisiae deletion strains, locus YOR083W, strain WHI5, stronger effect = lower value): 0.945
- normalized growth (S. cerevisiae deletion strains, locus YOR106W, strain vam3, stronger effect = lower value): 0.89
- normalized growth (S. cerevisiae deletion strains, locus YOR136W, strain idh2, stronger effect = lower value): 1.03
- normalized growth (S. cerevisiae deletion strains, locus YOR144C, strain elg1, stronger effect = lower value): 1
- normalized growth (S. cerevisiae deletion strains, locus YOR184W, strain ser1, stronger effect = lower value): 1.04
- normalized growth (S. cerevisiae deletion strains, locus YOR231W, strain MKK1, stronger effect = lower value): 1.02
- normalized growth (S. cerevisiae deletion strains, locus YOR265W, strain rbl2, stronger effect = lower value): 0.983
- normalized growth (S. cerevisiae deletion strains, locus YOR270C, strain vph1, stronger effect = lower value): 0.809
- normalized growth (S. cerevisiae deletion strains, locus YOR290C, strain snf2, stronger effect = lower value): 0.958
- normalized growth (S. cerevisiae deletion strains, locus YOR316C, strain cot1, stronger effect = lower value): 0.988
- normalized growth (S. cerevisiae deletion strains, locus YPL051W, strain arl3, stronger effect = lower value): 0.964
- normalized growth (S. cerevisiae deletion strains, locus YPL078C, strain atp4, stronger effect = lower value): 0.989
- normalized growth (S. cerevisiae deletion strains, locus YPL106C, strain sse1, stronger effect = lower value): 0.927
- normalized growth (S. cerevisiae deletion strains, locus YPL240C, strain hsp82, stronger effect = lower value): 0.985
- normalized growth (S. cerevisiae deletion strains, locus YPL241C, strain CIN2, stronger effect = lower value): 0.978 and 1
- normalized growth (S. cerevisiae deletion strains, locus YPL256C, strain CLN2, stronger effect = lower value): 1.01
- normalized growth (S. cerevisiae deletion strains, locus YPR119W, strain clb2, stronger effect = lower value): 0.998
- normalized growth (S. cerevisiae deletion strains, locus YPR141C, strain kar3, stronger effect = lower value): 0.987
- normalized growth (S. cerevisiae deletion strains, locus YPR163C, strain tif3, stronger effect = lower value): 0.988
- normalized growth (S. cerevisiae deletion strains, locus YPR167C, strain met16, stronger effect = lower value): 0.992
- normalized growth (S. cerevisiae deletion strains, strain wtn01, stronger effect = lower value): 0.981
- normalized growth (S. cerevisiae strains, strain wild type, stronger effect = lower value): 0.99
